Reference: PubChem BioAssay (NCATS)
Inconclusive results are not listed. Active and inactive are the calls of the source. The call rests on the fitted dose curve; in most records, active means well fitted cell-killing curve with a large enough effect; inconclusive means small, poorly fitted or top-dose-only effect, or effect the other way; inactive means flat fitted curve, though single readings scatter.

assay: MultiTox-Fluor Cytotoxicity Assay - LYMP1-002 - Live Cells (AID 955); details: LYMP1-002 lymphoblastoid live-cell protease fluorescence viability; series mostly up to 46.1 µM
Description: NIH Chemical Genomics Center [NCGC]
NIH Molecular Libraries Screening Centers Network [MLSCN]
National Institutes of Environmental Health Sciences [NIEHS]
National Toxicology Program [NTP]
We have developed a 1536-well cell-based assay for quantitative high throughput screening (qHTS) against a number of cell lines to determine in vitro cytotoxicity of small molecules. This particular assay uses a human lymphoblastoid cell line (LYMP1-002) purchased from Coriell Institute.
NCGC Assay Protocol Summary:
The MultiTox-Fluor Cytotoxicity Assay (Promega) is a homogeneous method to simultaneously measure the relative number of live and dead cells in culture by detecting changes in cell membrane integrity. There are two fluorogenic peptide substrates in the assay reagent. Viable cells are determined when the cell-permeant substrate (GF-AFC) enters the cell and is cleaved by protease from live cells resulting in liberated fluorophore. This live-cell protease activity restricted to viable cells is proportional to cell number. The dead cells are determined by using fluorogenic cell-impermeant peptide substrate (bis-AAF-R110) which cleaved by dead cell proteases leaking from damaged cell membrane.
Using the MultiTox-Fluor Cytotoxicity Assay, the relative number of live cells was measured in the lymphoblastoid cell line with complete culture medium following compound treatment for 16 hours. The assay was performed in opaque black Kalypsys 1536-well plates. In the screen, tetraoctylammonium bromide was used as positive control. Library compounds were measured for their ability to cause acute toxicity in the cell line, as reflected by a decrease in live cell protease activity, in a concentration-dependent manner. […] AC50 values were determined from concentration-response data modeled with the standard Hill equation.
qHTS protocol for MultiTox-Fluor Cytotoxicity assay
[Step] [Parameter] [Value] [Description]
1. Reagent; 5 uL; 2500 lymphoblastoid cells/well
2. Time; 5 hr; 37 C incubation
4. Controls; 23 nL; Tetraoctylammonium bromide 6.4pM to 92 uM
5. Time; 16 hr; 37 C incubation
6. Reagent; 5 uL; MuliTox-Fluor Assay reagent
7. Time; 60 min; Room Temperature
8. Detection; live-cell fluorescence (Ex/Em=405/510); EnVision plate reader
Keywords: cell viability, cytotoxicity, lymphoblastoid cell line, fluorescence, NTPHTS, NTPHTS_NCGC, NIEHS, EPA, DSSTox, MLSMR, MLSCN, NIH Roadmap, qHTS, NCGC

Structure (SMILES) | outcome
ClC1=C(Cl)C2(Cl)C3C(Cl)C=CC3C1(Cl)C2(Cl)Cl (stereo not given) | inactive
Cc1ccc([N+](=O)[O-])cc1C | inactive
c1ccc2c(c1)CCCC2 | inactive
c1ccc(-c2ccccc2)cc1 | inactive
C=C(C)C#N | inactive
OCC(Br)CBr (stereo not given) | inactive
ClC1=C(Cl)C2(Cl)C3C4C=CC(C4)C3C1(Cl)C2(Cl)Cl (stereo not given) | inactive
Cc1ccc(O)c(C)c1 | inactive
CCCC(=O)Cl | inactive
Clc1nc(Cl)nc(Cl)n1 | inactive
N#CCCCl | inactive
CCOCN(C(=O)CCl)c1c(C)cccc1CC | inactive
C=C(C)C(=O)OCC1CO1 (stereo not given) | inactive
C[C@H]1CCCC(=O)CCC/C=C/c2cc(O)cc(O)c2C(=O)O1 | inactive
Cc1ccccc1N | inactive
COC1=CC(=O)OC(CCc2ccccc2)C1 (stereo not given) | inactive
O=NN(CCO)CCO | inactive
Clc1ccc2ccccc2c1 | inactive
CCC[CH2][Sn]([Cl])([Cl])[Cl] | inactive
Cc1cccc([N+](=O)[O-])c1 | inactive

Structure (SMILES) | outcome
CCCCOC(=O)c1ccccc1C(=O)OCCCC | inactive
C=CC(N)=O | inactive
S=C=Nc1cccc2ccccc12 | inactive
CCCOC(=O)c1ccccc1C(=O)OCCC | inactive
O=C=NC1CCCCC1 | inactive
CCCCCCCC(=O)Cl | inactive
C=CC(=O)OCC | inactive
CCSC(=O)Cl | inactive
Clc1cccc(C(Cl)(Cl)Cl)n1 | inactive
C/C=C/c1ccc2c(c1)OCO2 | inactive
C=CC1CC=CCC1 (stereo not given) | inactive
CC(C)(c1ccccc1)c1ccc(O)cc1 | inactive
CNC(=O)O/N=C/C(C)(C)SC | inactive
ClCBr | inactive
Brc1ccccc1 | inactive
BrCCBr | inactive
c1ccc(OP(Oc2ccccc2)Oc2ccccc2)cc1 | inactive
CCN(CC)c1ccccc1 | inactive
CCOP(=S)(OCC)SCSC(C)(C)C | inactive
O=NN(c1ccccc1)c1ccccc1 | inactive
